A selection: hits, their analogues and other compounds. The true share with any hit is near 7.8%.
HCMV antiviral: human cytomegalovirus inhibition; HFF cells, HCMV-luciferase reporter, 72 h; stronger effect = lower value; activity change, negative = inhibition, % at 57.5 µM; actives 4.5% (n = 410,000); in the data active = activity change below about -60%; inconclusive = no clear call, values can overlap the other calls; inactive = above about -39%
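Compounds were evaluated in HFFs infected with an HCMV luciferase reporter virus (MOI 1 PFU/cell). Luciferase in lysates collected 72 h post infection served as the replication measure.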
Vaccinia mCherry: inhibitors of vaccinia virus infection (mCherry reporter signal); Vaccinia virus mCherry reporter infection, fluorescence; Potency, µM (doses to about 36.5 µM), without a hit: top-dose activity change, negative = inhibition, usual class: inhibitors; actives 0.63% (n = 310,000); calls by dose curve; tested in A549 cells; also: potency is read from the fitted curve at half-maximal effect; nearly all actives have a fitted effect of over 35% in size
LASV entry inh: blocks Lassa virus binding to or entry into cells; Lassa virus pseudotype entry inhibition, cell reporter; Potency, µM (highest dose often 37.9 µM), inactives show top-dose activity change, negative = inhibition, most hits filed as inhibitors; actives 1.2% (n = 300,000); AID 540256; calls by dose curve; tested in HEK293 cells; also: potency is read from the fitted curve at half-maximal effect; nearly all actives have a fitted effect of over 50% in size
Marburg entry inh: blocks Marburg virus binding to or entry into cells. Marburg virus pseudotyped entry inhibition, cell reporter. Potency, µM (top dose mostly 37.8 µM), inactives show at the highest dose activity change, negative = inhibition, usual class: inhibitors. actives 1.8% (n = 300,000). AID 540276; calls by dose curve; tested in HEK293 cells; also: potency is read from the fitted curve at half-maximal effect
VACV Venus inh: vaccinia inhibition (Venus reporter); Vaccinia virus Venus reporter expression, fluorescence; Potency, µM (doses to about 36.5 µM), for the others: at the top dose activity change, negative = inhibition, hits mostly inhibitors; actives 0.46% (n = 330,000); calls by dose curve; tested in A549 cells; also: potency is read from the fitted curve at half-maximal effect; nearly all actives have a fitted effect of over 30% in size
HCV inh: inhibitors of hepatitis C virus infection. Huh7.5.1 HCVcc-Cre infection, luciferase reporter, 44 h. Potency, µM (highest dose often 41.8 µM), for the others: top-dose activity change, negative = inhibition, actives largely listed as inhibitors. actives 3.4% (n = 340,000). AID 651820; active = well fitted inhibition curve with a large enough effect; inconclusive = small, poorly fitted or top-dose-only effect, or another doubt; inactive = no such curve, though single readings can be large or run the other way; also: potency is read from the fitted curve at half-maximal effect
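Luciferase read-out (15 sec integration) after a 15 min room-temperature substrate step quantifies HCVcc-Cre infection. Cells, 1,000 per well, had compound added 4 h post-plating, then virus at ~0.5 moi, and were cultured 44 h.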
* hit, by the source's call; i = inactive; ? = inconclusive; . = no result shown; ! = not confirmed by another sample; [ ] = remark or other dose. % is scaled to controls: 0 for no effect and ±100 for the full control effect.

SMILES	HCMV antiviral	Vaccinia mCherry	LASV entry inh	Marburg entry inh	VACV Venus inh	HCV inh
C=C[C@@H]1c2cc(C)ccc2N(S(=O)(=O)c2ccc(C)cc2)[C@H](c2ccc(C(=O)OC)cc2)C1(C#N)C#N	.	i	.	.	-3.6%	.
CCCc1nnc(NC(=O)c2cc(=O)c3ccccc3o2)s1	40.5	-9.3%	24.6%[46.1 µM]	?	-5.3%	.
CN(CC(=O)Nc1ccccc1Br)C(=O)c1ccccc1OCc1ccc(Cl)cc1	-8.9	0.1µM*	?	-27.7%	-34.6%	?
Cn1c(NCC(O)c2ccccc2)nc2c1c(=O)n(Cc1ccc(Cl)c(Cl)c1)c(=O)n2C (centres undefined)	?	.	?	?	10µM*	?
COc1ccc(NC(=O)c2cc(-c3ccncc3)nc3ccccc23)c(OC)c1	-5.6	6.0%	?	5.62µM*	21.1%	?
Cc1cc(C)c2c(c1)-c1c(ssc1=S)C(C)(C)N2C(=O)CSc1nncn1C	6.4	.	?	14.1µM*	?	12.6µM*
CNS(=O)(=O)c1cccc(C(=O)OCC(=O)Nc2ccc(-c3nc4ccc(C)cc4s3)cc2)c1	.	-2.0%	?	?	-8.6%	-14.9%
CCC(C(=O)Nc1cc(OC)c(NC(=O)c2ccccc2)cc1OC)c1ccccc1 (centres undefined)	4.3	-11.9%	?	0.9%[46.1 µM]	-11.2%	11.2µM*
COc1ccc(Sc2ccc(NC(=O)c3ccccc3Cl)cc2C#N)cc1	-26.1	.	?	?	-28.9%	11.2µM*
O=[N+]([O-])c1cccc(S(=O)(=O)c2ccc(N3CCCCC3)c([N+](=O)[O-])c2)c1	-20.5	i	-10.0%	-20.3%	-16.2%	8.91µM*
COc1ccccc1CCNC(=O)c1cc(-c2ccccn2)nc2ccccc12	-7.3	-19.9%	-7.8%	-32.0%	-15.6%	11.2µM*
O=S(=O)(c1cccc(Cl)c1)N1CCCC1	-106.7*	.	11.1%	27.4%	.	13.5%
Cc1nc(N)sc1-c1csc(Nc2ncccn2)n1	-77.1*	-6.1%	2.9%	?	-6.8%	?
C[C@@H]1CCCCO[C@H](CN(C)S(=O)(=O)c2cn(C)cn2)[C@@H](C)CN([C@H](C)CO)C(=O)c2cc(NC(=O)CCCN(C)C)ccc2O1	-11.5	.	.	.	.	.
CCc1cccc2c(C(=O)COC(=O)c3ccc([N+](=O)[O-])s3)c[nH]c12	61.0	.	-11.6%	2.8%	.	28.2µM*
Cc1ccc(CN2CCOc3ccc(CN4CCC(O)(c5cccnc5)CC4)cc3C2)cc1	.	-27.8%	.	.	-21.1%	.
Cc1ccc(NC(=O)c2ccc3c(c2)CCN3S(C)(=O)=O)cc1	14.8	i	.	.	-23.9%	.
CN(C)c1ccc(CNC(=O)Cn2c(-c3cccs3)cc3cc(Cl)ccc32)cc1	-71.0*	-20.8%	8.5%[46.1 µM]	.	-18.6%	.
CC(=O)Nc1ccc(S(=O)(=O)Nc2nc3ccccc3nc2Nc2ccc3ccccc3c2)cc1	26.4	-7.3%	?	15.0%	-20.3%	37.0%
Cc1ccc(C(C)C)c(OCCNCc2ccccc2)c1	-8.6	.	.	.	.	-4.3%
CC(C)(C)Nc1ncnc2sc(-c3ccccc3)cc12	-73.2*	.	.	.	.	?
COc1cccc(-c2csc(N3CCN(C(=S)Nc4ccccc4)CC3)n2)c1	-8.2	-19.9%	-10.2%	20.7%	-15.0%	-18.6%
COc1ccc(Cl)cc1NC(=O)c1cc(C)no1	55.8	i	5.4%[46.1 µM]	5.3%[46.1 µM]	-8.2%	10µM*
CCOC(=O)C1CCN(c2nc3c(S(=O)(=O)c4ccc(Br)cc4)nnn3c3ccsc23)CC1	17.4	-13.7%	-12.0%[46.1 µM]	.	-17.7%	.
COc1ccc(Cn2nnnc2C(c2ccc(F)cc2)N2CCN(C3CCCC3)CC2)cc1 (centres undefined)	38.0	.	?	10µM*	?	?
COc1ccc(N2C(=O)CSC23CCCCC3)cc1	-22.3	.	-11.4%	1.0%	.	9.3%
Cc1ccc(C)c(NC(=O)c2nc(S(=O)(=O)Cc3ccc(F)cc3)ncc2Cl)c1	-100.3*	-17.2%[7.34 µM]	?	6.1%[46.1 µM]	-13.6%[7.34 µM]	.
Cc1cc(Oc2ccc3c(-c4ccccn4)noc3n2)ccc1F	54.8	.	.	.	.	.
Cc1ccc2nc3c(c(Nc4ccc5c(c4)OCCO5)c2c1)CCC3	-66.2*	?	14.1µM*	?	?	?
O=C(C1CCC(=O)N(C2CCCC2)C1)N1CCN(Cc2cccc(Cl)c2)CC1 (centres undefined)	-71.6*	-16.6%	-11.9%	29.4%	-10.4%	-2.0%

Source: PubChem (National Center for Advancing Translational Sciences (NCATS))
